# The supplement of paper PMC12340641
# Target: IKZF1 (dCK*-IKZF1 fusion in HEK293FT) (UniProt Q13422)
# Assay: inhibition of IKZF1 HTRF signal (DMSO = 0%, pomalidomide 10 uM = 100%); higher = lower IKZF1 protein level
# Conditions: compound concentration: 5 uM, overnight (~20 h)
# Outline: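 HEK293FT cells stably expressing a dCK*-IKZF1 fusion (2000/well, 384-well) were treated overnight at 37 °C with 5 μM compound in single wells. They were then lysed 30 min at room temperature, and lysate was incubated overnight with a commercial HTRF total-IKZF1 antibody kit. The time-resolved FRET ratio (665/620 nm) was background-subtracted. Percent inhibition of IKZF1 signal was normalised per plate to vehicle (0%) and a reference degrader (100%).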
# Sequence of IKZF1 (dCK*-IKZF1 fusion in HEK293FT) (Q13422 whole entry, looked up, the tested form may be a part): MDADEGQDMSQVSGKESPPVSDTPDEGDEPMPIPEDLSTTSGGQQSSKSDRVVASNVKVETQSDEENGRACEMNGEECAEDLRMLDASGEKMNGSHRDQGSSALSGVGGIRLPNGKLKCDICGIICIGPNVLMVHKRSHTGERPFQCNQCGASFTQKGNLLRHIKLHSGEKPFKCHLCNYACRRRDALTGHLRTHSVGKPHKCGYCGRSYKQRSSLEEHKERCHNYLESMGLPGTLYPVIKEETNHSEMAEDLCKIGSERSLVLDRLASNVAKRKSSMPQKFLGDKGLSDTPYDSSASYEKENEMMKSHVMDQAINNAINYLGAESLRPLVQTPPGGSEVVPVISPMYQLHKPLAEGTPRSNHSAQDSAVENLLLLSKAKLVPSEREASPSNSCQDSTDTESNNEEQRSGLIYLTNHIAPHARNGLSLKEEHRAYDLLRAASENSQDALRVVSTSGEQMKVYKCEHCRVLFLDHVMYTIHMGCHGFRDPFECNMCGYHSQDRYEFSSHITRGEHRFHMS
row,SMILES,inhibition of IKZF1 HTRF signal
1,O=c1[nH]c2ccccc2n1CCCN1CCC(n2c(=O)[nH]c3cc(Cl)ccc32)CC1,4.83%
2,O=C(N/N=C/c1ccc([N+](=O)[O-])o1)c1cc([N+](=O)[O-])cc([N+](=O)[O-])c1O,2.89%
3,C[C@@]1(CO)[C@H](O)CC[C@@]2(C)[C@H]1CC[C@H]1C[C@@H]3C[C@@]12CC[C@]3(O)CO [Aphidicolin],-14.2%
4,CC[C@H]1C2CC3[C@@H]4N(C)c5ccccc5[C@]45C[C@@H](C2C5O)N3[C@@H]1O (some centres undefined),-0.05%
5,COC[C@H]1OC(=O)c2coc3c2[C@@]1(C)C1=C(C3=O)[C@@H]2CCC(=O)[C@@]2(C)C[C@H]1OC(C)=O [Wortmannin],1.66%
6,CC(=O)OC[C@]12CCC(C)=C[C@H]1O[C@@H]1[C@H](O)[C@@H](OC(C)=O)[C@@]2(C)[C@@]12CO2 [Diacetoxyscirpenol],93.3%
7,CC[C@@]1(C2O[C@@H](C3O[C@@](O)(CO)[C@H](C)C[C@@H]3C)C[C@@H]2C)CC[C@H]([C@]2(C)CC[C@]3(C[C@H](O)[C@@H](C)[C@@H]([C@@H](C)[C@@H](OC)[C@H](C)C(=O)O)O3)O2)O1 (some centres undefined),9.03%
8,O=C(Nc1ccc(Br)cc1)c1cc(Br)cc(Br)c1O [tribomsalan],13.9%
9,O=c1[nH]c2ccccc2n1C1CCN(CCCC(c2ccc(F)cc2)c2ccc(F)cc2)CC1 [Pimozide],-27.8%
10,c1ccc2c(c1)Sc1ccccc1N2CC1CN2CCC1CC2 (centres undefined) [levomequitazine],10.6%
11,NCC1(CC(=O)O)CCCCC1,-1.54%
12,C[C@]12CC[C@H](O)C[C@H]1CC[C@@H]1[C@@H]2C[C@@H](O)[C@]2(C)[C@@H](C3=CC(=O)OC3)CC[C@]12O [Digoxigenin],22.7%
13,N=C(Nc1ccccc1)Nc1ccccc1 [diphenylguanidine],-55.9%
14,O=c1[nH]c2ccccc2n1C1CCN(CCCC(c2ccc(F)cc2)c2ccc(F)cc2)CC1,-18.9%
15,CO[C@@]12C(=COC(N)=O)c3c(O)c(N)c(C)c(O)c3N1C[C@@H]1N[C@@H]12 [Mitomycin C],15.8%
16,CC(Cc1ccccc1)NCCC(c1ccccc1)c1ccccc1 (centres undefined) [prenylamine],-23.8%
17,CO[C@H]1[C@H](O)[C@H](O[C@H]2CC[C@@]3(C=O)[C@H](CC[C@@H]4[C@@H]3CC[C@]3(C)[C@@H](C5=CC(=O)OC5)CC[C@]43O)C2)O[C@@H](C)[C@@H]1O [Peruvoside],94.1%
18,C[C@@H]1C[C@@H]([C@H](O)CC2CC(=O)NC(=O)C2)C(=O)[C@@H](C)C1,79.8%
19,CC[C@H]1CN2CCc3cc(OC)c(OC)cc3C2C[C@@H]1CC1NCCc2cc(OC)c(OC)cc21 (some centres undefined),38.3%
20,CC(C)[C@]12O[C@H]1[C@@H]1O[C@]13[C@]1(O[C@H]1C[C@H]1C4=C(CC[C@@]13C)C(=O)OC4)[C@@H]2O [Triptolide],29.6%
21,c1ccc2c(c1)Nc1ccccc1S2,-13.2%
22,CCOc1ccccc1-n1c(C(C)N2CCN(C(=O)COc3ccc(Cl)cc3)CC2)nc2ccccc2c1=O (centres undefined) [Erastin],-51.3%
23,CCC(C)[C@H]1O[C@]2(C=C[C@@H]1C)C[C@@H]1C[C@@H](C/C=C(\C)[C@@H](OC3C[C@H](OC)C(O[C@H]4C[C@H](OC)[C@@H](O)[C@H](C)O4)[C@H](C)O3)[C@@H](C)/C=C/C=C3\CO[C@@H]4[C@H](O)C(C)=C[C@@H](C(=O)O1)[C@]34O)O2 (some centres undefined) [ABAMECTIN (avermectin B1a shown)],-61.7%
24,CCCCC1(C2CCCC2)Cc2cc(OCCCC(=O)O)c(Cl)c(Cl)c2C1=O (centres undefined),-38.8%
